In the library only some 3.7% were active in any assay of this set; here they are far more common.
VDR inhibitor – blocks the human vitamin D receptor. AID 504847. VDR-SRC2-3 peptide fluorescence polarization, 2 h. P11473. Potency, µM, for inactives: max response, negative = inhibition, hits mostly inhibitors. 400,000 compounds, 0.93% hits; also: potency is read from the fitted curve at half-maximal effect; % is scaled to controls: 0 for no effect and ±100 for the full control effect
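Fluorescence polarization assay measuring small-molecule disruption of VDR binding to the coregulator peptide SRC2-3. Compounds were pin-transferred (23 nl) into the reagent mix and incubated 2 h at room temperature before reading.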
WRN helicase inh – WRN helicase (human) inhibition; Q14191; WRN helicase unwinding, fluorescent forked duplex, kinetic; Potency, µM (titrated, usually from 114 µM), for inactives: at the top dose activity change, negative = inhibition, most hits filed as inhibitors; 360,000 compounds, 0.46% hits; also: potency is read from the fitted curve at half-maximal effect; % is scaled to controls: 0 for no effect and ±100 for the full control effect; nearly all actives have a fitted effect of over 55% in size
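Primary qHTS, 1536-well format. 20 nM WRN + compound, 15 min RT; start with 100 nM forked fluorophore/quencher duplex, 2 mM ATP (final); kinetic read ex 525/em 598 nm.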
PI5P4Ka inh – blocks human PI5P4K alpha kinase activity; P48426; 330,000 compounds, 1.2% hits; PI5P4Kalpha enzyme, ADP-Glo luminescence, 60 min; hits give low values; AID 652105; max response, %; active = max response of -50% or lower; inconclusive = between -30% and -50%; inactive = -30% or higher; also: value at the top dose of about 77 µM; % is scaled to controls: 0 for no effect and ±100 for the full control effect
Target sequence (P48426 whole entry, looked up): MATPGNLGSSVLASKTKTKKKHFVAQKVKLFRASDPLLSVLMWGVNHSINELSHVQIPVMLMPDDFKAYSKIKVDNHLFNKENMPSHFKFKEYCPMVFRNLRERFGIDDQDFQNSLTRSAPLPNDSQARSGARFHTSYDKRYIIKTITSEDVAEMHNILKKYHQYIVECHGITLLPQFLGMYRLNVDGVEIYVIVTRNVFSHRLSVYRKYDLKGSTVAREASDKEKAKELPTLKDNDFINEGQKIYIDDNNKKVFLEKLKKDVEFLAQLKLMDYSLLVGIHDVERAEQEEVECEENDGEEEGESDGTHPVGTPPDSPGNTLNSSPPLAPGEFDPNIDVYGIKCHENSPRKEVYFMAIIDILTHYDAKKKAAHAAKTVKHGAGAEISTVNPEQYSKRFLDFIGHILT
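Controls without substrate or without enzyme flank wells where PI5P4Kalpha converts substrate using 5 microM ATP (final). Incubation lasts 60 minutes at room temperature; ADP formed is read by ADP-Glo luminescence.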
TCR act – T cell receptor activation. 330,000 tested, under 10 active. primary human leukocytes, anti-CD3, IL-2 HTRF, 48 h. AID 504894. Potency, µM (top dose mostly 9.22 µM), for the others: at the top dose activation of IL-2 secretion, hits mostly activators; also: % of control where 0% means no effect
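Readout: HTRF IL-2, Eu-cryptate/d2 antibody pair, 320nm excitation, 665nm emission. Stimulus: a-CD3 beads, no co-stimulation. Cells: primary human leukocytes. Exposure: 48 hr with compound.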
PLK1 PBD inh – inhibitors of human PLK1 polo-box domain binding. P53350. 360,000 compounds, 2.8% hits. Plk1 PBD binding of FITC phosphopeptide, fluorescence polarization. AID 720504. Potency, µM, without a hit: max response, negative = inhibition, actives largely listed as inhibitors; also: potency is read from the fitted curve at half-maximal effect; series mostly up to about 57 µM; % is scaled to controls: 0 for no effect and ±100 for the full control effect; nearly all actives have a fitted effect of over 65% in size
FEN1 inhibitor – human FEN1 inhibition; AID 588795; 390,000 compounds, 0.35% hits; Recombinant FEN1 flap cleavage, fluorescence, 15 min; P39748; Potency, µM (highest dose often 114 µM), inactives show at the top dose activity change, negative = inhibition, usual class: inhibitors; also: potency is read from the fitted curve at half-maximal effect; % is scaled to controls: 0 for no effect and ±100 for the full control effect; nearly all actives have a fitted effect of over 65% in size
Target sequence (P39748 whole entry, looked up): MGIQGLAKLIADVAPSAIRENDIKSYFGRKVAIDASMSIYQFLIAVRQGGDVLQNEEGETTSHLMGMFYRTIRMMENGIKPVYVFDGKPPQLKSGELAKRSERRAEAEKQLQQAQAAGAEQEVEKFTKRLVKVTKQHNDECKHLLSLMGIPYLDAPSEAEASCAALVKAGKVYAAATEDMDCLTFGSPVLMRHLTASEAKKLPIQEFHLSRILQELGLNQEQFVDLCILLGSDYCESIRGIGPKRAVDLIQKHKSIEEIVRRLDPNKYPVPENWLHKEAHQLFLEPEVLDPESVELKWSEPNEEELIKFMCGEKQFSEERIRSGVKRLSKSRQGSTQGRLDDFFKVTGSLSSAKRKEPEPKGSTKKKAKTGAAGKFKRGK
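With each library titrated from low to high concentration, compounds met 10 nM FEN1 for 15 min at room temperature before 50 nM substrate was added; readings at 0 and 15 min fed four-parameter Hill curve fits.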
ADP-Glo interf – ADP-Glo luciferase interference, PI5P4K counter-screen; shares compounds with PI5P4Ka inh; ADP-Glo detection counter-screen, luciferase luminescence, no enzyme; Potency, µM (top dose mostly 76.9 µM), for inactives: at the top dose activity change, negative = inhibition, usual class: inhibitors; 1,100 tested, under 10 active; AID 743285
TbPYK confirm – Trypanosoma brucei pyruvate kinase inhibition, cherry-pick confirmation; shares compounds with PLK1 PBD inh; 890 compounds, 67% hits; recombinant TbPYK, Kinase-Glo ATP luminescence; Potency, µM (series often up to 76.9 µM), for inactives: top-dose activity change, negative = inhibition, usual class: inhibitors; also: potency is read from the fitted curve at half-maximal effect; % is scaled to controls: 0 for no effect and ±100 for the full control effect; nearly all actives have a fitted effect of over 70% in size
TbPYK ADP-Glo – orthogonal confirmation of Trypanosoma brucei pyruvate kinase inhibitors | shares compounds with PLK1 PBD inh | recombinant TbPYK, ADP-Glo luminescence, 60 min | Potency, µM (doses to about 76.9 µM), for the others: at the highest dose activity change, negative = inhibition, hits mostly inhibitors | 890 compounds, 62% hits | AID 720584; also: potency is read from the fitted curve at half-maximal effect; % is scaled to controls: 0 for no effect and ±100 for the full control effect; nearly all actives have a fitted effect of over 75% in size
* hit, by the source's call; [ ] = dose if it differs, or a comment. Unless noted, calls follow the shape of the dose curve; as a rule, active = well fitted curve in the direction sought with a large enough effect; inconclusive = small, poorly fitted or top-dose-only effect, or another doubt; inactive = no such curve, though single readings can be large; an effect the other way counts as inactive or inconclusive.

What do the screens show for `COc1ccc(NC(=O)c2cccc3c2C(=O)N(C2CCCCC2)C3)cc1`?
VDR inhibitor: 26.7%; WRN helicase inh: 1.3%[57.1 µM]; PI5P4Ka inh: 7.7; TCR act: 4.2%; PLK1 PBD inh: 5.1%; FEN1 inhibitor: -26.6%

What do the screens show for `CCOC(=O)c1c(C)c(-c2ccccc2)n(CC(=O)NCc2cccc(OC)c2)c1C`?
VDR inhibitor: 5.7%; FEN1 inhibitor: -1.5%

Results for CC(C)(C)C1CCc2c(sc(NC(=O)c3noc4c3CCCC4)c2C#N)C1 (stereo unspecified) ?
VDR inhibitor: inconclusive; FEN1 inhibitor: -3.8%

How did CC1CCN(C(=O)CSc2nc3ccccc3s2)CC1 do in these assays?
VDR inhibitor: -7.3%; WRN helicase inh: -6.1%; PI5P4Ka inh: -4.9; TCR act: 1.7%; PLK1 PBD inh: -19.3%; FEN1 inhibitor: -3.4%

What do the screens show for `CN(C)c1ccc(/C=C/c2ccnc3ccc(F)cc23)cc1`?
FEN1 inhibitor: 12.4%

How did CCc1ccc(C(=O)C(C)CN2CCCCC2)cc1 (stereo unspecified) do in these assays?
VDR inhibitor: -2.5%

What do the screens show for `COc1ccc(NC(=O)CN(C)C(=O)c2cc(-c3ccco3)nc3ccccc23)cc1`?
VDR inhibitor: -5.7%; WRN helicase inh: 63.1µM*; PI5P4Ka inh: -73.8*; TCR act: 3.6%; PLK1 PBD inh: inconclusive; FEN1 inhibitor: inconclusive; ADP-Glo interf: -4.8%

How did COc1cccc(C2CC(=O)N3CN(c4cccc(Cl)c4C)CSC3=C2C#N)c1OC (stereo unspecified) do in these assays?
VDR inhibitor: 22.4µM*; WRN helicase inh: -3.1%; PI5P4Ka inh: -92.6*; TCR act: -2.0%; PLK1 PBD inh: 26.7µM*; FEN1 inhibitor: -25.0%; ADP-Glo interf: -13.5%; TbPYK confirm: 17.8µM*; TbPYK ADP-Glo: 6.31µM*

How did O=C(CC1N=C2c3ccccc3N=C(SCc3ccccc3Cl)N2C1=O)NCc1cccs1 (stereo unspecified) do in these assays?
VDR inhibitor: 7.6%; FEN1 inhibitor: -13.0%

What do the screens show for `CC(=O)C1=C(C)NC(SCC(N)=O)=C(C#N)C1CC(C)C` (stereo unspecified)?
VDR inhibitor: 79.4µM*; WRN helicase inh: inconclusive; PI5P4Ka inh: inconclusive; PLK1 PBD inh: -17.7%; FEN1 inhibitor: -18.0%; TbPYK confirm: 7.08µM*; TbPYK ADP-Glo: 8.91µM*

What do the screens show for `CCN1C(=O)CS/C1=N\S(=O)(=O)c1ccc(Cl)cc1`?
VDR inhibitor: -5.5%; WRN helicase inh: -4.6%; PI5P4Ka inh: -10.3; TCR act: 21.6%; PLK1 PBD inh: -6.0%; FEN1 inhibitor: -2.4%

What do the screens show for `CCn1nc(-c2ccccc2C)nc2c(=O)n(C)c(=O)nc1-2`?
VDR inhibitor: inconclusive; FEN1 inhibitor: -19.4%

Results for O=C(c1ccco1)N1CCN(c2ncnc3c2[nH]c2ccc(Br)cc23)CC1 ?
VDR inhibitor: 22.1%; WRN helicase inh: -29.9%; PI5P4Ka inh: -50.1*; TCR act: 1.6%; PLK1 PBD inh: -18.6%; FEN1 inhibitor: inconclusive; ADP-Glo interf: 9.6%

What do the screens show for `CCCCOc1ccc(NC(=O)CCSc2nccn2C)cc1`?
VDR inhibitor: -1.5%; WRN helicase inh: 2.8%; PI5P4Ka inh: -0.1; TCR act: -1.5%; PLK1 PBD inh: -0.6%; FEN1 inhibitor: 2.9%; TbPYK confirm: 2µM*; TbPYK ADP-Glo: 2.24µM*

What do the screens show for `O=C(NCc1ccccc1)c1ccc2c(c1)CCN2S(=O)(=O)c1ccc(Cl)cc1`?
VDR inhibitor: 7.6%; FEN1 inhibitor: -19.0%

What do the screens show for `N#CC1=C2SCN(c3ccccc3)CN2C(=O)CC1c1ccccc1Cl` (stereo unspecified)?
VDR inhibitor: 28.2µM*; WRN helicase inh: -1.5%; PI5P4Ka inh: -81.8*; TCR act: -1.8%; PLK1 PBD inh: 26.7µM*; FEN1 inhibitor: inconclusive; ADP-Glo interf: -9.4%; TbPYK confirm: 7.94µM*; TbPYK ADP-Glo: 5.62µM*

What do the screens show for `O=C(O)c1cc(C(=O)O)cc(N2C(=O)CSC2=S)c1`?
VDR inhibitor: -2.0%; WRN helicase inh: -23.9%[11.6 µM]; PI5P4Ka inh: 5.6; TCR act: 1.6%; PLK1 PBD inh: -3.3%; FEN1 inhibitor: inconclusive

How did O=C(Cc1ccc(NC(=O)N2CCCCc3ccccc32)cc1)NCc1ccccc1Br do in these assays?
VDR inhibitor: -0.4%; FEN1 inhibitor: 4.6%

How did N#C/C(=C\c1ccc[nH]1)C(=O)c1ccccc1 do in these assays?
VDR inhibitor: 16.3%; WRN helicase inh: 17.9%; PI5P4Ka inh: -7.0; TCR act: 2.6%; PLK1 PBD inh: -10.1%; FEN1 inhibitor: -2.4%

How did CCOC(=O)c1c(N)sc(=S)c2c1CCC2 do in these assays?
VDR inhibitor: -29.0%; WRN helicase inh: -28.1%; PI5P4Ka inh: inconclusive; TCR act: 12.5%; PLK1 PBD inh: inconclusive; FEN1 inhibitor: -19.1%

Results for Cc1ccc(C)c(NC(=O)CN(C)S(=O)(=O)c2ccc3c(c2)CCC(=O)N3)c1 ?
VDR inhibitor: -2.5%; FEN1 inhibitor: -0.6%

What do the screens show for `COc1ccc(Cn2c(C(=O)O)c(CNC3CCCCCC3)c3ccc(OC)cc32)cc1`?
VDR inhibitor: 1.3%; FEN1 inhibitor: 5.8%

Results for CCOC(=O)c1c(NS(=O)(=O)c2ccc(Br)cc2)sc2c1CCC2 ?
VDR inhibitor: -27.1%; WRN helicase inh: inconclusive; PI5P4Ka inh: -55.4*; TCR act: 2.1%; PLK1 PBD inh: 21.2µM*; FEN1 inhibitor: -21.0%; ADP-Glo interf: -1.3%; TbPYK confirm: 35.5µM*; TbPYK ADP-Glo: inconclusive

What do the screens show for `O=Cc1ccc(O)c(O)c1`?
VDR inhibitor: 10.7%; WRN helicase inh: 0.3%; PI5P4Ka inh: -1.0; TCR act: 1.4%; PLK1 PBD inh: -4.1%; FEN1 inhibitor: -12.4%

How did Clc1cccc(Cc2c(-c3ccco3)nc3ccc(Br)cn23)c1 do in these assays?
WRN helicase inh: -35.9%; PI5P4Ka inh: -82.1*; PLK1 PBD inh: 10.6µM*; ADP-Glo interf: -1.8%; TbPYK confirm: inconclusive; TbPYK ADP-Glo: inconclusive

What do the screens show for `N#CC1=C2SCN(c3ccccc3)CN2C(=O)CC1c1c(Cl)cccc1Cl` (stereo unspecified)?
VDR inhibitor: 22.4µM*; WRN helicase inh: 0.8%; PI5P4Ka inh: -75.2*; TCR act: -2.9%; PLK1 PBD inh: 13.4µM*; FEN1 inhibitor: 79.4µM*; ADP-Glo interf: -5.6%; TbPYK confirm: 3.16µM*; TbPYK ADP-Glo: 2.51µM*

Screens deposited in PubChem by National Center for Advancing Translational Sciences (NCATS).
